For 40 compounds, Potency results are on record in PubChem BioAssay (NCATS).

Results filed as inconclusive are left out. Entries that show only a call come without a potency. Active and inactive are the calls of the source. Calls come from the whole dose curve; as a rule, active = well fitted inhibition curve with a large enough effect; inconclusive = small, poorly fitted or top-dose-only effect, or effect the other way; inactive = flat fitted curve, though single readings scatter.
Potency is the fitted concentration of half-maximal effect.

The target in this experiment is ATP-dependent 6-phosphofructokinase (Trypanosoma brucei brucei) (UniProt O15648). The experiment in a line: qHTS Assay to Find Inhibitors of T. brucei phosphofructokinase: hit validation (AID 492961). Conditions: T. brucei PFK, ADP-Glo luminescence; series mostly up to 51.4 µM. The text has this: NIH Molecular Libraries Probe Production Network [MLPCN] NIH Chemical Genomics Center [NCGC] Grant: 1 R03 MH092153-01 PI Name: Malcolm Walkinshaw, University of Edinburgh NCGC Assay Overview: Various species of the protozoan family Trypanosomatidae are responsible for a range of serious human diseases in tropical and subtropical areas of the world. […] Many of the disorders caused by trypanosomatids are fatal if left untreated, but most currently used drugs are inefficient and toxic. […] Oxidative metabolism involving the mitochondrial tricarboxylic acid cycle and oxidative phosphorylation are repressed in these parasites, and recent RNA interference (RNAi) experiments have shown that even partial depletion of certain individual glycolytic enzymes can lead to the death of cultured parasites. One such glycolytic enzyme, phosphofructokinase (PFK), catalyzes the formation of fructose-1,6-bisphosphate (F1,6BP) and ADP from fructose-6-phosphate (F6P) and ATP, and in many metabolic circumstances makes an important contribution to the control of flux through the glycolytic pathway. As a specific glycolytic target, PFK is particularly attractive as it catalyzes the first irreversible step in glycolysis, and structural and kinetic studies have shown very substantial and essential differences from corresponding host enzymes, allowing for the discovery of parasite-selective inhibitors. The goal of this screen is to find small-molecule inhibitors of T. brucei PFK using a biochemical assay that measures PFK activity as a function of ADP production. A luminescence-based assay for T. brucei PFK activity has been developed which uses luciferase to detect production of ADP. Traditional luciferase-based nucleotide detection reagents rely on ATP production as a direct substrate for the luciferase reaction; however, PFK catalyzes the transfer of a phosphate from ATP to F6P, resulting in the net depletion of ATP. To directly measure the ADP product of the PFK reaction, we used the ADP-Glo detection kit (Promega), which utilizes two separate reactions to 1) deplete all remaining uncatalyzed ATP and 2) convert all remaining ADP to ATP, which is then detected through a traditional luciferase-coupled reaction. Compounds were screened as a concentration-titration series that ranged from 57 uM to 0.7 nM.
ATP-dependent 6-phosphofructokinase (Trypanosoma brucei brucei), sequence (O15648 whole entry, looked up): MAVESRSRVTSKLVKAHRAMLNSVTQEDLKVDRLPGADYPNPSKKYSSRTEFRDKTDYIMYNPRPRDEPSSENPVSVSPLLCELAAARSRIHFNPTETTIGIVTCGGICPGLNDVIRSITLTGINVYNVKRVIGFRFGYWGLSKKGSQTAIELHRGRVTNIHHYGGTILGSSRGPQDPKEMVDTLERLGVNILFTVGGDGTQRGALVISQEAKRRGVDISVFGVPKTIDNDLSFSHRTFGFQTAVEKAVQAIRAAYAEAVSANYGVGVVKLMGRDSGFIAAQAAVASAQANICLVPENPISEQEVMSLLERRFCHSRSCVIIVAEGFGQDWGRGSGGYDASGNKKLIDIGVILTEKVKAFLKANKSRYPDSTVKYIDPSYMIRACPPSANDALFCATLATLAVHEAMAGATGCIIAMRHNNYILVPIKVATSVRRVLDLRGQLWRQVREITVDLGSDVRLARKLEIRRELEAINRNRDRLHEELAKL
NCGC Assay Protocol Summary: Substrate buffer was dispensed into white, solid 1536-well plates at 3uL/well in 0.1M triethanolamine (TEA) buffer, pH 8.0, containing final concentrations of 5 mM MgCl2, 0.01% Tween20, 0.5 mM fructose-6-phosphate (F6P) and 0.1mM ATP. Then, 23 nL of compounds or DMSO were delivered to each well using a pin tool. One uL T. brucei PFK (0.1M TEA, 0.01% Tween20, 0.1% bovine serum albumin (BSA) and 1.25nM PFK, final concentrations) was then dispensed, and plates were incubated at room temperature for 45 min. The luminescent detection reagent, ADP-Glo (Promega), was then added in two steps: the first reagent, ADP-Glo (which converts remaining uncatalyzed ATP), was added at 2.5uL/well and incubated for ten minutes at room temperature, and the second component, Kinase Detection reagent (which converts ADP to ATP as a substrate for luciferase-based luminescence), was added immediately after at 5uL/well, followed by one final ten minute room temperature incubation. The plates were measured on a ViewLux plate reader for luminescent signal using a clear filter with a one second exposure. The %Activity was determined from the corrected luminescence values. As no specific T. brucei PFK inhibitors have been identified in the literature, 1x (1.25nM) and 0x PFK enzyme controls (untreated) were included to normalize %Activity of identified inhibitors; 0x enzyme values corresponded to 100%Activity (full inhibition), while 1x PFK enzyme values were used to normalize 0%Activity (no inhibition). Concentration-response curves were fitted to the signals arising from the resulting luminescence. […]
For orientation: qHTS replaces the single test concentration by a dilution series.
As for `C[C@]12CC[C@H]3[C@@H](CCC4=CC(=O)CC[C@@]43C)[C@@H]1CC[C@@H]2O`, the Potency result is “inactive”. Take `CN(C)[C@@H]1C(=O)C(C(N)=O)=C(O)[C@]2(O)C(=O)C3=C(O)c4c(O)ccc(Cl)c4[C@](C)(O)[C@H]3C[C@@H]12`: the Potency entry is “inactive”. To `CC(=O)OC1C[C@H](O[C@@H]2C(O)C[C@H](O[C@@H]3C(O)C[C@@H](OC4CC[C@]5(C)C(CCC6C5CC(O)[C@@]5(C)C(C7=CC(=O)OC7)CC[C@@]65O)C4)OC3C)OC2C)O[C@H](C)[C@H]1O[C@H]1OC(CO)C(O)C(O)C1O` (stereo not given in full) belongs “inactive”; to `CC(=O)OCC(=O)[C@@H]1CC[C@H]2[C@H]3CC[C@H]4C[C@@H](O)CC[C@]4(C)[C@@H]3C(=O)C[C@@]12C`, “inactive”; to `CC1=C2[C@@H]3OC(=O)[C@@H](C)[C@@H]3CC[C@]2(C)C=CC1=O`, “inactive”. Take `C[C@]12CC[C@H](O)CC1=CCC1C2CC[C@]2(C)C(=O)CC[C@@H]12` (stereo not given in full): the Potency entry is “inactive”. To `O=C1C=C2C=CC3C[C@@]2(O1)C1CCCCN31` (stereo not given in full) belongs “inactive”; to `CCC(C)C1O[C@]2(C=CC1C)CC1CC(C/C=C(\C)[C@H](OC3CC(OC)C(O[C@H]4CC(OC)[C@@H](O)C(C)O4)C(C)O3)[C@@H](C)/C=C/C=C3\COC4C(O)C(C)=C[C@H](C(=O)O1)[C@@]34O)O2` (stereo not given in full), “inactive”; to `CCNC[C@H](O)c1cccc(O)c1`, “inactive”. Consider `ClC1=C(Cl)C2(Cl)C3C4CC(C5OC45)C3C1(Cl)C2(Cl)Cl` (stereo not given), for which the Potency entry is “inactive”. On to `CCN[C@]1(c2cccs2)CCCCC1=O`, for which the Potency result is “inactive”. Under `O=c1ccc2cc(O[C@H]3O[C@@H](CO)[C@@H](O)[C@@H](O)[C@@H]3O)c(O)cc2o1` stands “inactive”. Under `C[C@]12CC[C@H](OS(=O)(=O)O)CC1=CCC1C2CC[C@]2(C)C(=O)CC[C@@H]12` (stereo not given in full) stands “inactive”; under `CC(=O)O[C@H]1CC[C@@]2(C)C(=CC[C@@H]3[C@H]2CC[C@]2(C)C(=O)CC[C@H]32)C1`, “inactive”; under `CC[C@]1(c2cccc(O)c2)CCCCN(C)C1`, “inactive”. `CCN(CC)C(=O)N[C@@H]1C[C@@H]2c3cccc4[nH]cc(c34)C[C@H]2N(C)C1`: the Potency entry was “inactive”. Regarding `[Hg+][c]1ccccc1`, the Potency was 11.2 µM (active). Take `C[C@H](N)[C@@H](O)c1ccccc1`: the Potency entry is “inactive”. Take `COc1ccc2c(c1OC)CN1CCc3cc4c(cc3[C@H]1C2)OCO4`: the Potency entry is “inactive”.

`CO[C@@H](COC(N)=O)C1=C(N2CC2)C(=O)C(C)=C(N2CC2)C1=O`: the Potency result was “inactive”.

Consider `COc1cc(N)c(Cl)cc1C(=O)N[C@@H]1CN2CCC1CC2`, for which the Potency entry was “inactive”.

As to `CNC(C)[C@@H](O)c1ccccc1` (stereo not given in full), the Potency entry is “inactive”.

On to `CC[C@@]1(c2ccc(N)cc2)CCC(=O)NC1=O`, for which the Potency result is “inactive”. `CCCC[N+]1(C)C2CC(OC(=O)C(CO)c3ccccc3)CC1C1OC12` (stereo not given): the Potency result was “inactive”.

`C#CCN(C)[C@@H](C)Cc1ccccc1`: the Potency entry was “inactive”. Under `CC(C)N(CC[C@@](C(N)=O)(c1ccccc1)c1ccccn1)C(C)C` stands “inactive”; under `NCC[C@H](O)C(=O)N[C@H]1C[C@@H](N)[C@@H](O[C@H]2O[C@@H](CN)[C@@H](O)[C@@H](O)[C@@H]2N)[C@@H](O[C@H]2O[C@@H](CO)[C@@H](O)[C@@H]2O)[C@@H]1O`, “inactive”; under `CN[C@@H](C)[C@H]1CC[C@@H](N)[C@@H](O[C@@H]2[C@@H](O)[C@@H](O[C@H]3OC[C@@](C)(O)[C@@H](NC)[C@@H]3O)[C@H](N)C[C@@H]2N)O1` (tested in a mixture with another compound), “inactive”. For the compound `C[N+]1([O-])[C@@H]2CC(OC(=O)[C@@H](CO)c3ccccc3)C[C@@H]1[C@H]1O[C@H]12` (stereo not given in full), the Potency result was “inactive”. Under `C[C@@H]1O[C@H](O[C@@H]2C=C3CC[C@H]4[C@@H](CC[C@]5(C)[C@@H](c6ccc(=O)oc6)CC[C@]45O)[C@@]3(C)CC2)[C@@H](O)[C@H](O)[C@@H]1O` stands “inactive”; under `NC(=O)CCC1NC(=O)C(Cc2ccccc2)NC(=O)C(Cc2ccc(O)cc2)NC(=O)CCSSCC(C(=O)N2CCCC2C(=O)NC(CCCN=C(N)N)C(=O)NCC(N)=O)NC(=O)C(CC(N)=O)NC1=O` (stereo not given), “inactive”. As to `CNc1ccc(C(=O)CC(O)CCC(C)C2OC(=O)CC(O)CC(=O)CC(O)CC(O)CC(O)CC(O)CC3(O)CC(O)C(C(=O)OC)C(CC(O[C@@H]4OC(C)C(O)C(N)C4O)/C=C/C=C/C=C/C=C/C=C/C=C/C=C/C2C)O3)cc1` (stereo not given in full), the Potency entry was “inactive”. To `CC(C)CC(CN)CC(=O)O` (stereo not given) belongs “inactive”; to `C[C@H](NC(C)(C)C)C(=O)c1cccc(Cl)c1`, “inactive”. To `C[C@@]12CCC(=O)C=C1C=C[C@H]1[C@H]3CC[C@](O)(CCC(=O)O)[C@]3(C)CC[C@@H]12` belongs “inactive”; to `C[N+]1([O-])[C@@H]2CC[C@H]1CC(OC(=O)[C@@H](CO)c1ccccc1)C2` (stereo not given in full), “inactive”; to `CNC(C)[C@@H](O)c1ccc(O)cc1` (stereo not given in full), “inactive”. On to `N[C@H]1C[C@H]1c1ccccc1`, for which the Potency entry was “inactive”. To `O=[As]O[As]=O` (stereo not given) belongs “inactive”; to `CC(C)(O)C1C2OC(=O)C1[C@]1(O)C[C@H]3O[C@]34C(=O)O[C@H]2[C@]14C` (stereo not given in full) (tested in a mixture with another compound), “inactive”.
